# From PubChem BioAssay AID1159580 (chemical genetic matrix, 2015)
# “And” between values parts separate entries of the source, which are not always exact repeats. Equal entries are not always repeated. Out of some 5,500 compounds screened, about 2,000 (36%) were called active. Roughly 18% stayed inconclusive and do not appear here. No stated cut-off is given here; in the data, active means normalized growth mostly below about 0.91 (no sharp cut-off); inconclusive means no clear call, values can overlap the other calls; inactive means mostly above about 0.92. The list shows a part of the results.
# Assay: chemical genetic growth profiling, strain panel (AID 1159580);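 further: tested at 20 µM; growth read once vehicle control cultures reached saturation at 30 °C; 1 = growth at the plate median or of vehicle wells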
# Settings: S. cerevisiae deletion strains, growth OD
compound,measurement,setting,value
CC(Cc1cccc(C(F)(F)F)c1)NCCOC(=O)c1ccccc1 (configuration not stated),normalized growth,"locus YAL013W, strain DEP1, stronger effect = lower value",0.98 (inactive)
same,normalized growth,"locus YAL021C, strain ccr4, stronger effect = lower value",0.853 (active)
same,normalized growth,"locus YAL026C, strain drs2, stronger effect = lower value",0.582 (active)
same,normalized growth,"locus YAL030W, strain snc1, stronger effect = lower value",0.964 (inactive)
same,normalized growth,"locus YBL061C, strain skt5, stronger effect = lower value",0.968 (inactive)
same,normalized growth,"locus YBR009C, strain hhf1, stronger effect = lower value",0.953 (inactive)
same,normalized growth,"locus YBR021W, strain FUR4, stronger effect = lower value",0.513 (active)
same,normalized growth,"locus YBR023C, strain chs3, stronger effect = lower value",0.936 (inactive)
same,normalized growth,"locus YBR171W, strain sec66, stronger effect = lower value",0.975 (inactive)
same,normalized growth,"locus YBR229C, strain ROT2, stronger effect = lower value",1.01 (inactive)
same,normalized growth,"locus YBR231C, strain swc5, stronger effect = lower value",0.948 (inactive)
same,normalized growth,"locus YBR279W, strain paf1, stronger effect = lower value",0.964 (inactive)
same,normalized growth,"locus YCL011C, strain gbp2, stronger effect = lower value",0.971 (inactive)
same,normalized growth,"locus YCL016C, strain dcc1, stronger effect = lower value",0.969 (inactive)
same,normalized growth,"locus YCL029C, strain bik1, stronger effect = lower value",1.03 (inactive)
same,normalized growth,"locus YCL061C, strain MRC1, stronger effect = lower value",0.978 (inactive)
same,normalized growth,"locus YCL069W, strain vba3, stronger effect = lower value",0.967 (inactive)
same,normalized growth,"locus YCR088W, strain abp1, stronger effect = lower value",0.994 (inactive)
same,normalized growth,"locus YDL005C, strain med2, stronger effect = lower value",0.999 (inactive)
same,normalized growth,"locus YDL035C, strain GPR1, stronger effect = lower value",0.917 (inactive)
same,normalized growth,"locus YDL040C, strain nat1, stronger effect = lower value",0.994 (inactive)
same,normalized growth,"locus YDL074C, strain BRE1, stronger effect = lower value",0.914 (inactive)
same,normalized growth,"locus YDL101C, strain DUN1, stronger effect = lower value",0.996 (inactive)
same,normalized growth,"locus YDL134C, strain PPH21, stronger effect = lower value",0.958 (inactive)
same,normalized growth,"locus YDL185W, strain tfp1, stronger effect = lower value",1.02 (inactive)
same,normalized growth,"locus YDL192W, strain arf1, stronger effect = lower value",0.988 (inactive)
same,normalized growth,"locus YDR001C, strain nth1, stronger effect = lower value",0.992 (inactive)
same,normalized growth,"locus YDR069C, strain doa4, stronger effect = lower value",0.845 (active)
same,normalized growth,"locus YDR101C, strain arx1, stronger effect = lower value",0.999 (inactive)
same,normalized growth,"locus YDR137W, strain rgp1, stronger effect = lower value",0.916 (inactive)
same,normalized growth,"locus YDR150W, strain NUM1, stronger effect = lower value",0.997 (inactive)
same,normalized growth,"locus YDR159W, strain sac3, stronger effect = lower value",0.995 (inactive)
same,normalized growth,"locus YDR162C, strain NBP2, stronger effect = lower value",0.945 (inactive)
same,normalized growth,"locus YDR195W, strain ref2",1.01 (inactive)
same,normalized growth,"locus YDR297W, strain sur2, stronger effect = lower value",0.973 (inactive)
same,normalized growth,"locus YDR318W, strain mcm21, stronger effect = lower value",0.963 (inactive)
same,normalized growth,"locus YDR334W, strain swr1, stronger effect = lower value",0.997 (inactive)
same,normalized growth,"locus YDR335W, strain msn5, stronger effect = lower value",0.959 (inactive)
same,normalized growth,"locus YDR388W, stronger effect = lower value",0.811 (active)
same,normalized growth,"locus YDR392W, strain spt3, stronger effect = lower value",1.03 (inactive)
same,normalized growth,"locus YDR502C, strain sam2, stronger effect = lower value",0.974 (inactive)
same,normalized growth,"locus YEL003W, strain gim4, stronger effect = lower value",0.924 (inactive)
same,normalized growth,"locus YEL037C, strain rad23, stronger effect = lower value",0.973 (inactive)
same,normalized growth,"locus YEL061C, strain CIN8 (second series), stronger effect = lower value",0.988 (inactive)
same,normalized growth,"locus YEL061C, strain CIN8, stronger effect = lower value",0.993 (inactive)
same,normalized growth,"locus YER015W, strain faa2, stronger effect = lower value",0.899 (active)
same,normalized growth,"locus YER016W, strain bim1, stronger effect = lower value",1 (inactive)
same,normalized growth,"locus YER110C, stronger effect = lower value",1.01 (inactive)
same,normalized growth,"locus YER111C, strain swi4, stronger effect = lower value",0.997 (inactive)
same,normalized growth,"locus YER155C, strain BEM2 (second series), stronger effect = lower value",0.934 (inactive)
same,normalized growth,"locus YER155C, strain BEM2, stronger effect = lower value",1.02 (inactive)
same,normalized growth,"locus YER167W, strain BCK2, stronger effect = lower value",0.985 (inactive)
same,normalized growth,"locus YFR010W, strain ubp6, stronger effect = lower value",0.831 (active)
same,normalized growth,"locus YGL078C, strain dbp3, stronger effect = lower value",1.01 (inactive)
same,normalized growth,"locus YGL086W, strain mad1, stronger effect = lower value",0.953 (inactive)
same,normalized growth,"locus YGL167C, strain pmr1, stronger effect = lower value",0.991 (inactive)
same,normalized growth,"locus YGL173C, strain kem1, stronger effect = lower value",0.919 (inactive)
same,normalized growth,"locus YGL227W, strain vid30, stronger effect = lower value",0.995 (inactive)
same,normalized growth,"locus YGL240W, strain doc1, stronger effect = lower value",0.945 (inactive)
same,normalized growth,"locus YGL248W, strain PDE1, stronger effect = lower value",0.957 (inactive)
same,normalized growth,"locus YGL253W, strain hxk2, stronger effect = lower value",0.96 (inactive)
same,normalized growth,"locus YGR078C, strain PAC10, stronger effect = lower value",0.921 (inactive)
same,normalized growth,"locus YGR135W, strain pre9, stronger effect = lower value",0.914 (inactive)
same,normalized growth,"locus YGR229C, strain SMI1, stronger effect = lower value",0.612 (active)
same,normalized growth,"locus YGR252W, strain gcn5, stronger effect = lower value",0.923 (inactive)
same,normalized growth,"locus YHR013C, strain ard1, stronger effect = lower value",0.963 (inactive)
same,normalized growth,"locus YHR027C, strain rpn1, stronger effect = lower value",0.941 (inactive)
same,normalized growth,"locus YHR030C, strain SLT2, stronger effect = lower value",0.833 (active) and 0.974 (inactive)
same,normalized growth,"locus YHR079C, strain IRE1 (second series), stronger effect = lower value",1 (inactive)
same,normalized growth,"locus YHR079C, strain IRE1, stronger effect = lower value",0.981 (inactive)
same,normalized growth,"locus YHR094C, strain hxt1, stronger effect = lower value",1.02 (inactive)
same,normalized growth,"locus YHR129C, strain ARP1, stronger effect = lower value",1 (inactive)
same,normalized growth,"locus YHR142W, strain chs7, stronger effect = lower value",0.925 (inactive)
same,normalized growth,"locus YHR200W, strain rpn10, stronger effect = lower value",0.996 (inactive)
same,normalized growth,"locus YIL066C, strain RNR3, stronger effect = lower value",0.962 (inactive)
same,normalized growth,"locus YIL073C, strain SPO22, stronger effect = lower value",1.14 (inactive)
same,normalized growth,"locus YIL125W, strain kgd1, stronger effect = lower value",1.02 (inactive)
same,normalized growth,"locus YIR030C, strain dcg1, stronger effect = lower value",1 (inactive)
same,normalized growth,"locus YJL092W, strain hpr5, stronger effect = lower value",0.953 (inactive)
same,normalized growth,"locus YJL095W, strain BCK1 (second series), stronger effect = lower value",0.954 (inactive)
same,normalized growth,"locus YJL095W, strain BCK1, stronger effect = lower value",0.614 (active) and 0.976 (inactive)
same,normalized growth,"locus YJL115W, strain asf1, stronger effect = lower value",0.979 (inactive)
same,normalized growth,"locus YJL129C, strain trk1, stronger effect = lower value",0.997 (inactive)
same,normalized growth,"locus YJL134W, strain LCB3, stronger effect = lower value",1 (inactive)
same,normalized growth,"locus YJL154C, strain vps35, stronger effect = lower value",0.986 (inactive)
same,normalized growth,"locus YJL164C, strain tpk1, stronger effect = lower value",0.953 (inactive)
same,normalized growth,"locus YJL166W, strain qcr8, stronger effect = lower value",0.943 (inactive)
same,normalized growth,"locus YJL168C, strain set2, stronger effect = lower value",1 (inactive)
same,normalized growth,"locus YJL187C, strain SWE1 (second series), stronger effect = lower value",0.923 (inactive)
same,normalized growth,"locus YJL187C, strain SWE1, stronger effect = lower value",0.978 (inactive)
same,normalized growth,"locus YJR043C, strain POL32, stronger effect = lower value",1.04 (inactive)
same,normalized growth,"locus YJR066W, strain TOR1, stronger effect = lower value",0.879 (inactive)
